The supplement of paper PMC6555819

Assays:
Assay in all cases: PBM binding z-score (relative to random genomic background probes); higher = stronger binding; sequences stand for … in GC…GCGATTGACAGCGTAGAATGAAGG
[1] = test system: PPARg:RXRa DBDmut IVT, anti-RXR (DBD mutation: RXRa K156A/R161A, NR concentration 270 nM, RXRa partner concentration 90 nM)
Procedure, shortened: (§1)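 Ligand-free nuclear receptor dimers were bound for 1 h to custom Agilent 4×180K protein-binding microarrays. Detection used antibodies against each partner (one per run). Binding z-scores rest on regression-normalized fluorescence, with random background probes as the reference.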

[2] = test system: PPARg:RXRa IVT, anti-PPARg (NR concentration 270 nM, RXRa partner concentration 90 nM)
Procedure, shortened: as §1

[3] = test system: PPARg DBDmut:RXRa IVT, anti-PPARg (DBD mutation: PPARg1 K132A/R137A, NR concentration 270 nM, RXRa partner concentration 90 nM)
Procedure, shortened: as §1

[4] = test system: PPARg DBDmut IVT, anti-PPARg (DBD mutation: PPARg1 K132A/R137A, NR concentration 270 nM)
Procedure, shortened: as §1

[5] = test system: PPARg homodimer (NR concentration 180 nM)
Procedure, shortened: as §1

[6] = test system: PXR:RXRa (NR concentration 270 nM, RXRa partner concentration 90 nM)
Procedure, shortened: as §1

[7] = test system: PXR homodimer (NR concentration 270 nM)
Procedure, shortened: as §1

[8] = test system: RARa:RXR (NR concentration 270 nM, RXRa partner concentration 90 nM)
Procedure, shortened: as §1

[9] = test system: RARa homodimer (NR concentration 270 nM)
Procedure, shortened: as §1

[10] = test system: RARb:RXRa (NR concentration 270 nM, RXRa partner concentration 90 nM)
Procedure, shortened: as §1

[11] = test system: RARb homodimer (NR concentration 270 nM)
Procedure, shortened: as §1

[12] = test system: RARg:RXRa (NR concentration 270 nM, RXRa partner concentration 90 nM)
Procedure, shortened: as §1

[13] = test system: RARg homodimer (NR concentration 270 nM)
Procedure, shortened: as §1

[14] = test system: RXRa DBDmut IVT, anti-RXR (DBD mutation: RXRa K156A/R161A, NR concentration 90 nM)
Procedure, shortened: as §1

[15] = test system: RXRa homodimer (NR concentration 180 nM)
Procedure, shortened: as §1

[16] = test system: THRa:RXRa (NR concentration 90 nM, RXRa partner concentration 90 nM)
Procedure, shortened: as §1

[17] = test system: THRa homodimer (NR concentration 90 nM)
Procedure, shortened: as §1

[18] = test system: VDR homodimer (NR concentration 270 nM)
Procedure, shortened: as §1

Sequence | PBM binding z-score [1] | PBM binding z-score [2] | PBM binding z-score [3] | PBM binding z-score [4] | PBM binding z-score [5] | PBM binding z-score [6] | PBM binding z-score [7] | PBM binding z-score [8] | PBM binding z-score [9] | PBM binding z-score [10] | PBM binding z-score [11] | PBM binding z-score [12] | PBM binding z-score [13] | PBM binding z-score [14] | PBM binding z-score [15] | PBM binding z-score [16] | PBM binding z-score [17] | PBM binding z-score [18]
GCTACTGGGGCAAAGCAGGTTACCATAAGGTTGG | 6.4 | 5.54 | 0.032 | -0.0829 | 0.182 | 0.319 | -0.456 | 0.495 | -0.534 | 1.12 | 1.16 | 0.343 | 0.791 | 0.0265 | 0.261 | 2.75 | 0.258 | -0.451
TATACAGGGTCAAAGGCCAGAGTGCGAATGTCGA | 2.54 | 4.9 | 2.49 | 2.56 | 5.37 | 4.79 | 1.14 | 6.61 | 1.49 | 4.59 | 3.58 | 5.91 | 5 | 3.25 | 7.4 | 3.57 | 0.842 | 3.38
ACTATTTGGTCAGCTGAGGTCACACACAATTCGG | 1.59 | 2.69 | 1.5 | 1.46 | 2.9 | 5.26 | 1.97 | 4.3 | 1.66 | 3.65 | 4.69 | 4.24 | 4.48 | 2.02 | 4.4 | 5.09 | 5.11 | 3.67
AGTCAATGTTCATCTAGGTAACGTAAGATATGCT | 0.56 | 1.85 | 1.15 | 0.949 | -0.656 | -0.196 | 0.00127 | -0.13 | 0.181 | 0.152 | -0.0821 | 0.125 | 0.41 | 0.291 | 0.0893 | 0.616 | 0.345 | -0.282
CGAGCGAGGGCATGAGTTGATAGCAAATGCCGAT | 0.598 | 0.064 | -0.548 | -1 | -0.175 | 0.544 | -0.137 | 0.536 | -0.541 | 2.03 | 0.657 | 1.14 | 1.22 | 2.15 | 1.19 | 0.963 | -0.509 | 1.46
AGTCAAAGTTCATTTAGGTAACGTAAGATATGCT | 0.638 | 3.21 | 1.36 | 1.51 | 2.39 | 5.45 | 8.27 | 3.63 | 1.4 | 4.66 | 3.77 | 5.03 | 5.39 | 4.96 | 4.35 | 3.29 | 1.03 | 5.45
AGAATGAGGTTACCAAAAATCAGGGAAACGCTTG | 4.5 | 3.48 | 1.31 | 0.817 | 0.553 | 1.04 | -0.0178 | 1.76 | 0.389 | 2.08 | 0.769 | 1.84 | 1.53 | 1.07 | 2.47 | 2.57 | 1.03 | 0.541
ATTCGGAGGACAAAGGTCAGAGCTACGCCAGTGA | 0.417 | 3.74 | 0.302 | -0.48 | 3.33 | 3.99 | 0.477 | 4.9 | 0.808 | 4.39 | 4.59 | 5.89 | 5.52 | 0.937 | 5.03 | 3.41 | 0.717 | 1.32
CCTACTGGGCCGCGAAAGGTCATTGATTCAGTGA | 2.81 | 3.04 | -1.14 | -0.345 | 3.03 | 5.13 | 1.47 | 5.27 | 0.0232 | 3.81 | 4.47 | 4.49 | 3.88 | 0.701 | 5.19 | 3.25 | 0.433 | 2.12
CCCTACGGGTCAAGGTTATAGCACGGGTGGTACG | -0.17 | 2.06 | -0.206 | -1.06 | 2.1 | 3.35 | 0.417 | 4.27 | 1.19 | 4.07 | 3.5 | 5.05 | 4.83 | 0.145 | 5.35 | 3.07 | 0.962 | 1.07
GATACAGGGTCAGCTAGAGGCCACAGTATGGAAA | 1.47 | 2.57 | 0.921 | 0.377 | 2.57 | 3.94 | -0.253 | 5.22 | 0.785 | 4.2 | 3.61 | 7.06 | 5.21 | 0.909 | 4.27 | 3.39 | 0.56 | 0.844
CCTTACTGGTCACTGACAGGTTATAGCATTTGGA | 1.41 | 0.777 | 0.395 | 0.913 | 1.46 | 0.611 | 0.48 | 0.74 | 1.52 | 1.72 | 1.55 | 1.76 | 1.32 | 0.856 | 0.874 | 0.492 | 0.796 | 0.63
TCATATAGGTATAGGTGAAAGTCGAACGATATGA | 2.01 | 1.55 | 0.818 | 1.13 | 0.0595 | 0.316 | 0.0974 | 0.665 | 0.0245 | 0.587 | 0.405 | 0.646 | 0.511 | 0.538 | 1.13 | 0.242 | -0.544 | -0.127
GCCCGGAGGACAAGGTCAGAGCTTTGTCCGTAGA | -0.658 | 0.093 | -1.17 | -2.1 | 0.821 | 1.56 | -0.306 | 2.17 | -1.21 | 3.16 | 3.19 | 2.99 | 3.62 | 0.344 | 2.04 | 2.92 | 1.67 | 0.864
